CYP2C9 activ – CYP2C9 (human) activation | P11712 | recombinant CYP2C9, luciferin-H conversion, luminescence; stronger effect = higher value; factor 1 = untreated enzyme, 0 = blocked | activation factor at 5 µM | hit rate 1.4% among 96,000 | AID 1024;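 active = activation factor of 2 or more for CYP2C9 at a 5 µM dose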;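 also: 0 = sulfaphenazole-blocked wells and 1 = vehicle-only wells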
Target sequence (P11712 whole entry, looked up): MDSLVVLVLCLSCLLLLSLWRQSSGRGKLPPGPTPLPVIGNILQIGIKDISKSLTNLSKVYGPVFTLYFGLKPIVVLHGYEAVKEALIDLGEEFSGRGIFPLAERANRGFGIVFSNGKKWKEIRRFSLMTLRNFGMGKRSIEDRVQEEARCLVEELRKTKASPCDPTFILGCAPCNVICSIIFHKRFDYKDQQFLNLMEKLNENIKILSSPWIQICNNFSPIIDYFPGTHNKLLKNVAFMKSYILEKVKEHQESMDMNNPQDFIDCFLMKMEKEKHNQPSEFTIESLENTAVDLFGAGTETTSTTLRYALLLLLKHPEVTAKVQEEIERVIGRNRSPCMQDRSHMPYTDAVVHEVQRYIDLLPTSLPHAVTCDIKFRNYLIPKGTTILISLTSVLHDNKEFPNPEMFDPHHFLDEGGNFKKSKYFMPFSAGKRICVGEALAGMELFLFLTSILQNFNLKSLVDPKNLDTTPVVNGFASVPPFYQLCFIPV
CYP2C9 inhib – human CYP2C9 inhibition | CYP2C9 Supersomes, luciferin-H conversion, luminescence | inhibition, % at 5 µM | hit rate 20% among 96,000 | AID 777;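 active = blocking of liver enzyme CYP2C9 beyond about 50% at 5 µM, limit read from the data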
CYP2C19 inhib – blocks human cytochrome P450 2C19; P33261; CYP2C19 Supersomes, luciferin-H EGE luminescence, 30 min; inhibition, % at 5 µM; hit rate 21% among 96,000; AID 778;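 active = CYP2C19 inhibition above a set limit at 5 µM in the primary screen, cut at about 50% in these data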;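 also: plate controls were negative control wells for no effect and 2.5 mM tranylcypromine positive control for full effect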
CYP2C19 activ – increases human CYP2C19 enzyme activity | P33261 | recombinant CYP2C19, luciferin-H EGE luminescence; stronger effect = higher value; 0 = fully inhibited enzyme, 1 = untreated enzyme | activation factor at 5 µM | 96,000 tested, under 10 active;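 active = activation factor of at least 2 at 5 µM in the primary screen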;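 also: 0 = wells with 2.5 mM tranylcypromine and 1 = vehicle-only wells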
EphB4 ephrin blk – EphB4-ephrin-B2 interaction antagonism. P54760. EphB4 LBD / TNYL-RAW-Alexa532 peptide, fluorescence polarization. inhibition, % at 7 µM. hit rate 0.15% among 97,000. AID 720;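 active = inhibition above the screen-wide mean inhibition plus 3 SD, cut at about 15% in these data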;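 also: 0% = DMSO wells and 100% = excess unlabeled TNYL-RAW peptide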
Starred values were filed as active, the others as inactive; / = no result given. In the library only some 27% were active in any assay of this set; here they are far more common.

SMILES | CYP2C9 activ | CYP2C9 inhib | CYP2C19 inhib | CYP2C19 activ | EphB4 ephrin blk
Cc1cccnc1-n1c(CCN2C(=O)c3ccccc3C2=O)nc2ccccc2c1=O | 0.9 | 6.8 | 38.2 | 0.6 | -3.8
O=C1C2C3C=CC(C3=C3CCCCC3)C2C(=O)N1Cc1ccccc1 (stereo unspecified) | 0.4 | 55.2* | 7.4 | 0.9 | -3.8
COc1ccc(C)cc1S(=O)(=O)Nc1cccc(Cl)c1 | 0.5 | 47.5 | 38.7 | 0.6 | -7.4
COC(=O)c1ccccc1-c1ccc(/C=C2\C(=O)N(c3ccccc3)N=C2c2ccccc2)o1 | 0.2 | 82.8* | 94.1* | 0.1 | -3.6
O=C(NCCC1=CCCCC1)C1CCCN(S(=O)(=O)c2ccc(F)cc2)C1 (stereo unspecified) | 0.9 | 10.4 | 12.0 | 0.9 | 1.7
CCOc1ccc(NC(=O)Nc2ccc3c(c2)nnn3C)cc1 | 1.2 | -23.4 | -24.1 | 1.2 | -5.5
O=C(Cc1ccc(Cl)cc1)Nc1ccccc1N1CCOCC1 | 0.6 | 40.9 | 84.1* | 0.2 | 9.8
O=C(/C=C/c1ccc(Cl)cc1Cl)NCc1ccncc1 | 0.2 | 75.6* | 80.8* | 0.2 | -7.9
CC(=O)Nc1nonc1-c1nc2ccccc2n1Cc1nnc(C)o1 | 1 | -0.2 | -5.3 | 1.1 | 3.4
COC(=O)c1cccc(-n2nnnc2SCC(=O)Nc2cc(C)on2)c1 | 0.5 | 51.5* | 51.4* | 0.5 | 3.5
Cc1ccc(S(=O)(=O)c2c(COC(=O)c3ccccc3Cl)c(-c3ccccc3)nn2C)cc1 | 0.3 | 70.1* | 50.2* | 0.5 | 4.4
CC(C)CN(CC(C)C)C(=O)C12CCC(C)(C(=O)C1)C2(C)C (stereo unspecified) | 0.9 | 7.1 | 6.2 | 0.9 | 4.2
Cc1ccccc1Nc1nc(Nc2ccccc2C)nc(SC2=NCCS2)n1 | 0.2 | 76.8* | 54.2* | 0.5 | -3.9
CCCCCCCCCC(=O)N/N=C/c1ccc(C)s1 | 0.3 | 74.3* | 76.9* | 0.2 | -3.9
CC(Nc1ccc(Cl)cc1)c1cc(Cl)ccc1O (stereo unspecified) | / | / | / | / | -5.6
CC(C)(C)NC(=O)Cn1nnc(-c2ccccc2NC(=O)c2ccco2)n1 | / | / | / | / | 4.0
CCOc1ccc(NC(=O)CC2C(=O)N(c3ccccc3)C(=O)N2Cc2ccccn2)cc1 (stereo unspecified) | 0.8 | 24.2 | 33.1 | 0.7 | 6.8
CC(C)CN(C(=O)COC(=O)CCc1c[nH]c2ccccc12)C1CCS(=O)(=O)C1 (stereo unspecified) | 2.2* | -123.8 | 15.5 | 0.8 | 1.5
O=C(CSc1ncc(-c2ccccc2)[nH]1)Nc1cccc(O)c1 | 0.8 | 21.4 | 62.4* | 0.4 | 4.6
COc1ccc2cnn(-c3ccc(C)cc3)c(=O)c2c1OC | 0.4 | 64.6* | 27.6 | 0.7 | 2.0
CN(C)CCNC(=O)Cc1c(C(=O)O)n(C)c2ccccc12 | 1.2 | -15.7 | -4.5 | 1 | -0.5
N#Cc1ccc(C(c2nnnn2Cc2ccccc2)N2CCCC2)cc1 (stereo unspecified) | 1.1 | -5.0 | 39.0 | 0.6 | 0.9
CCOC(=O)CC(NS(=O)(=O)c1ccc(NC(C)=O)cc1)c1ccc(OCC)cc1 (stereo unspecified) | / | / | / | / | 2.1
O=C(/C=C/c1ccccc1Cl)NCc1ccco1 | 2.3* | -131.5 | 2.7 | 1 | -3.4
COc1ccc(CN(C(=O)c2nsc(Cl)c2Cl)C(C(=O)NC2CCCCC2)c2ccc(OC)cc2)cc1 (stereo unspecified) | 0.4 | 57.7* | 51.4* | 0.5 | -3.4
SMILES | CYP2C9 activ | CYP2C9 inhib | CYP2C19 inhib | CYP2C19 activ | EphB4 ephrin blk
COc1cccc(CN2C(=O)C3(C(C#N)=C(N)OC4=C3C(=O)CCC4)c3ccccc32)c1 (stereo unspecified) | 0.3 | 65.9* | 22.7 | 0.8 | 8.0
N/C(=N/OCC(=O)Nc1cccc2ccccc12)c1nonc1N | 1 | 1.9 | 13.1 | 0.9 | -0.8
CCOc1ccccc1NC(=O)c1ccc(S(=O)(=O)N(C)C)cc1 | 0.6 | 36.5 | 28.4 | 0.7 | -1.9
CC(=O)c1cccc(NS(=O)(=O)N(C)C)c1 | 1.2 | -18.0 | -12.5 | 1.1 | 0.4
COC(=O)c1cn(CC(=O)N2CCCCCC2)c2ccccc12 | 0.8 | 22.6 | 92.2* | 0.1 | -2.8
O=C(CSc1nnc(-c2ccco2)n1Cc1ccco1)Nc1ccccc1 | 0.4 | 64.0* | 18.8 | 0.8 | -5.0
CC(c1ccccc1)n1cc(C(=O)NCc2cccnc2)nn1 (stereo unspecified) | 1.1 | -6.1 | 39.2 | 0.6 | -5.0
CCOC(=O)c1[nH]c2ccc(Br)cc2c1NC(=O)CCN1CCN(C(=O)OCC)CC1 | 0.2 | 76.1* | 48.2 | 0.5 | -0.5
COc1cc(OC)cc(C(=O)N2CCN(c3ccccc3F)CC2)c1 | 0.7 | 28.1 | 52.8* | 0.5 | 2.7
CCOC(=O)CSC1=C(C#N)C(=O)NC(c2ccc(OC)cc2)S1 (stereo unspecified) | 0.1 | 93.8* | -10.5 | 1.1 | -1.5

Assay outcomes as filed in PubChem BioAssay.
